# Screens as filed in PubChem.
# USP8 block: human USP8 deubiquitinase inhibition | P40818 | purified USP8, Ub-rhodamine cleavage fluorescence, 30 min | inhibition, % at 20 µM | hit rate 4.2% among 47,000
# USP17 inh: blocks human USP17 ubiquitin-rhodamine cleavage; hit rate 6.5% among 47,000; purified USP17, Ub-rhodamine cleavage fluorescence, 3 h; inhibition, % at 50 µM; A8MUK1
# USP30 inh: inhibitors of human USP30 deubiquitinase | Q70CQ3 | purified USP30, Ub-rhodamine cleavage fluorescence | inhibition, % at 25 µM | hit rate 5.3% among 47,000
# Target sequence (Q70CQ3 whole entry, looked up): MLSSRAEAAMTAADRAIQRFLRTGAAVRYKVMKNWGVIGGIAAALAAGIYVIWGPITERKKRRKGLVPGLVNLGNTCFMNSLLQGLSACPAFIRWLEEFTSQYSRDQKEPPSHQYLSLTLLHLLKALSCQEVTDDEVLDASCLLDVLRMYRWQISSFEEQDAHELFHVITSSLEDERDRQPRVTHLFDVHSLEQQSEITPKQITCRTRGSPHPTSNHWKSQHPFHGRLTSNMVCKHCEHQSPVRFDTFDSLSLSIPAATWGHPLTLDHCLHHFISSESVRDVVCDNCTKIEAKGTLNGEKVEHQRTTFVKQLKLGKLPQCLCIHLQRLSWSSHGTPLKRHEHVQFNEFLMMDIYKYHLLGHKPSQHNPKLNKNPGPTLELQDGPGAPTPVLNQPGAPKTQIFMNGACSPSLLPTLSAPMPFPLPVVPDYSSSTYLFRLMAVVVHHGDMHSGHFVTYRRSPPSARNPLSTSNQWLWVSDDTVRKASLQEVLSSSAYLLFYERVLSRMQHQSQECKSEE
# USP28 inh: blocks human USP28 ubiquitin-rhodamine cleavage; Q96RU2; hit rate 3% among 47,000; AID 1645857; inhibition, % at 25 µM; purified USP28, Ub-rhodamine cleavage fluorescence, 30 min
# Numbers stand for hits; i = inactive; nt = not tested or not shown. Rows were chosen to be rich in hits. Some 13% of all compounds tested hit in one or more screens of this group. Cut-off read from the data, not from the text of the source: active = inhibition above about 30%; inactive = the rest.
SMILES,USP8 block,USP17 inh,USP30 inh,USP28 inh
COc1cccc(/C=C2\C(=O)N(c3cccc(C)c3)C(=O)c3ccccc32)c1,66,43,i,i
COc1ccc(-c2cn3ccc4cc(OC)c(OC)cc4c3c2-c2ccc(OC)c(OC)c2)cc1,31,i,i,i
COc1ccc(-c2cc(-c3nnc(COC(=O)c4cccc([N+](=O)[O-])c4C)o3)c3ccccc3n2)cc1OC,68.1,i,i,i
CC1=C(c2ccccc2)S(=O)(=O)N=C1N1CCCN(C(=O)c2ccccc2C)CC1,i,i,i,i
COc1ccc(C2CC(=O)Nc3cc4c(cc32)OCO4)cc1OC (configuration not stated),i,i,i,i
Cc1nn(C)c2c1[C@@H](c1ccc(F)cc1)[C@H](NC(=O)c1ccccc1)C(=O)N2,i,i,i,80
CC1Oc2ccccc2C(=O)N(Cc2ccc(F)cc2)C1=O (configuration not stated),i,i,i,i
CC1Cc2cc(S(=O)(=O)N3CCCCCC3)ccc2N1C(=O)C1CC1 (configuration not stated),i,i,i,i
COc1cccc(NC(=O)N2CCN(c3ncccc3C(F)(F)F)CC2)c1,i,i,i,42.3
O=C1[C@@H]2Cc3ccccc3CN2C(=O)N1c1cccc2ccccc12,i,i,33,i
O=C(CCc1ccc2c(c1)CCO2)Nc1cccnc1,i,i,i,i
Nc1nnc(-c2cc(-c3ccc4c(c3)OCO4)on2)o1,54,i,i,i
c1ccc(-c2cn(-c3ccccc3)c3ncnc(NC4CC4)c23)cc1,i,i,i,35
CCC(=O)N1CCc2cc(C(=O)N3CCN(c4ccc(C(C)=O)cc4)CC3)ccc21,i,i,i,i
O=c1c(-c2ccc(O)cc2)coc2cc(O)cc(O)c12,i,i,i,i
Cc1ccccc1Nc1nc(N)nc(CSc2ccc3c(c2)OCCO3)n1,i,i,i,i
Cc1sc2ncn(CC(=O)N3CCc4ccccc43)c(=O)c2c1C,i,i,i,i
COc1ccccc1NC(C)C(=O)N1CC(=O)Nc2ccccc21 (configuration not stated),i,i,i,i
CC(C)c1cc(C(=O)N2CCC(C3Nc4ccccc4S(=O)(=O)N3)CC2)n(C)n1 (configuration not stated),i,i,i,i
CC1=CC(=O)C(C2=C(O)C(=O)C(C)=CC2=O)=C(O)C1=O,32,94,i,46
COc1ccc(S(=O)(=O)N2CCCCCC2c2sccc2C)cc1 (configuration not stated),i,i,30,i
O=C(Nc1nccs1)C1c2ccccc2C(=O)N(c2ccccc2)C12CCCCC2 (configuration not stated),i,34,i,i
O=c1ccc(-c2noc(-c3ccc4cc[nH]c4c3)n2)c[nH]1,51.0,58.8,i,i
O=C(CCCc1nnc2c(=O)n(-c3cccc(F)c3)ccn12)Nc1ccccc1,46.7,38.5,i,i
c1ccc(-n2cc(-c3noc(-c4cccnc4)n3)nn2)cc1,i,i,i,i
SMILES,USP8 block,USP17 inh,USP30 inh,USP28 inh
Cc1ccc(-n2nc(C)c3nc(CCC(=O)Nc4ccc(OC(F)(F)F)cc4)c(=O)n(C)c32)cc1,i,i,31,i
CCc1nc(SCC(=O)c2ccc(Br)cc2)c2oc3ccccc3c2n1,i,i,i,i
C[C@H](Cn1nnc2ccccc21)NC(=O)c1ccc2c(c1)OCO2,i,i,i,i
OCCCNc1cc(-c2cccc(C(F)(F)F)c2)nc(-c2ccccn2)n1,i,i,i,i
C[C@@H]1C[C@@](C)(O)C[C@@H]2C=C[C@H](C)[C@H](/C=C/C=C/C(=O)O)[C@@H]12,i,i,i,i
CCn1c(=O)c(N2CCC(NC(=O)Nc3ccc(Cl)cc3)CC2)nc2cccnc21,i,i,i,i
CC1(C(=O)NC2CCCC2)CCC(=O)N1c1ccccc1F (configuration not stated),i,i,i,i
Cc1noc(-c2cnc(NC3CC3)nc2-c2ccco2)c1C,i,i,i,i
Cc1ccc(NC(=O)CCC(=O)N2CCSc3ccccc32)cc1C,i,i,i,i
COc1ccc(C(O)c2ncc(-c3ccc4ccccc4c3)[nH]2)cc1OC (configuration not stated),i,i,i,i
COc1ccc(Nc2nc(NCc3ccccc3)c3nccnc3n2)cc1,i,i,i,37
O=C(Nc1ccc2c(c1)OCCO2)c1cc(CN2CCOCC2)on1,i,nt,i,53
O=C(NCc1ccc(F)cc1)C1CCCN(c2nnc3ccccn23)C1 (configuration not stated),i,i,i,i
COc1cc(OC)nc(Oc2ccccc2-c2noc(C)n2)n1,i,i,i,i
CC(=O)CSc1nnc(-c2cnn(-c3ccccc3)c2N)o1,i,i,i,i
Cc1ccc(NC(=O)C2C3C=CC4(O3)C2C(=O)N(CCc2ccccc2)C4C(=O)NC2CCCCC2)cc1C (configuration not stated),i,30.4,i,i
Cc1ccc(Cn2c(CCNC(=O)c3ccc(Cl)cc3)nc3ccccc32)cc1,i,68.4,52.5,i
O=C(c1cnc2n1CC(c1cccc(C(F)(F)F)c1)CC2)N1CCNCC1 (configuration not stated),i,i,30,i
O=C(Cn1cc(C(=O)C(F)(F)F)c2ccccc21)N1CCc2ccccc21,68.4,52.3,36.8,i
COc1ccc(-c2cc(C(=O)N3CCN(c4ccc(N5CCOCC5)nn4)CC3)[nH]n2)cc1,i,38,i,32
COc1ccc(-c2cnc3sc(NCC4CCOCC4)nn23)cn1,i,i,i,i
CN1CCN(c2ccc(S(=O)(=O)N3CCCCC3)cc2NC(=O)Cc2ccc(Cl)cc2)CC1,i,i,i,i
Cc1oc2ccc(NS(=O)(=O)c3ccc(F)cc3)cc2c1C(=O)OCc1ccccc1,i,i,i,60.3
CCOc1ccc(-c2ccc3nnc(SCC(=O)Nc4ccc(F)cc4)n3n2)cc1,78,nt,33,i
Cc1nc2ccccc2c(-c2ccccc2)c1C(=O)Nc1ccccc1,i,i,38.4,i
SMILES,USP8 block,USP17 inh,USP30 inh,USP28 inh
CC(=O)N1CCc2c([nH]c3ccccc23)C1C(F)(F)F (configuration not stated),i,i,i,i
CCc1nc2ccc(C(=O)Nc3nc(-c4ccc5c(c4)CCN5C(=O)CC(C)(C)C)c(C)s3)cc2nc1CC,i,i,i,i
CC1CS(=O)(=O)N(c2ccc(C(=O)NCc3ccc(F)cc3)cc2)C1=O (configuration not stated),i,i,i,i
Cn1cc(NC(=O)CN2CC3(CCOCC3)Oc3ccccc3C2=O)cn1,i,i,i,i
Cc1ccc(NC(=O)c2cc(CN3CCCC3)on2)cc1C,i,nt,i,i
O=C(NCc1ccc(-c2nc3ncccc3o2)cc1)c1ccccc1,32,i,i,i
O=C(COc1ccc2c(c1)OCO2)Nc1cc(Cl)ccc1Oc1ccccc1,i,i,i,i
CCN1CCN(CCNC(=O)c2cc(-c3cccnc3)nc3ccc(C)cc23)CC1,i,i,i,i
N#Cc1cn2c(nc1-c1ccc(Cl)cc1)nc1ccccc12,71,94,77,71
O=C(CSc1nc(-c2ccccc2)c2ccccc2n1)NCc1ccc(C(=O)O)cc1,i,i,32,i
CC1CCC2(CC1)NC(=O)N(CC(=O)N(c1ccccc1)C(C)C)C2=O (configuration not stated),i,i,i,i
